# Assay results published in PubChem BioAssay (Tox21).
# Unmarked numbers belong to inactive results. Records with an inconclusive call do not appear. A call without a number means that no potency is given here. The source made the active and inactive calls. Unless noted, calls come from the whole dose curve; as a rule, active = well fitted curve in the direction sought with a large enough effect in the repeat runs; inconclusive = weak or mixed curves; inactive = no such curve, though single readings can be large; an effect the other way counts as inactive or inconclusive. Non-standard residues stand in square brackets, D forms with d. Residues, ends and D or L forms follow the SMILES beside them. *: point of attachment. Sta = CC(C)C[C@H](N)[C@@H](O)CC(=O)O; Isovaleryl = CC(C)CC(=O)*
# Legend:
# [1] = qHTS assay to identify small molecule agonists of the TGF-beta/Smad signaling pathway - cell viability counter screen (AID 1346829); note: top concentration of the series differs between compounds; nearly all actives have a fitted effect of over 45% in size
# How it was run: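 Same-well cytotoxicity: CellTiter-Glo added after the 2 hr room-temperature beta-lactamase substrate step, luminescence measured 30 min later; cells had 5 hr of compound at 37 C.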
# [2] = qHTS assay to identify small molecule agonists of the TGF-beta/Smad signaling pathway (AID 1346859; active = well fitted activation curve with a large enough effect in the signal ratio in the repeat runs, not every such curve was filed as active; the % refers to the signal ratio; note: series mostly up to about 77 µM)
# How it was run: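 Reporter line: HEK 293T with stably integrated SBE-controlled beta-lactamase. Compound exposure lasts 5 hr at 37 C and 5% CO2; substrate loading follows for 2 hr at room temperature, with emission read at 460 and 530 nm.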
# [3] = target: Thyrotropin-releasing hormone receptor (Homo sapiens) (UniProt P34981); assay: qHTS assay to identify small molecule antagonists of the thyrotropin-releasing hormone receptor (TRHR) signaling pathway (AID 1346877; active = well fitted inhibition curve with a large enough effect in the repeat runs, not every such curve was filed as active; note: series mostly up to about 51 µM)
# Thyrotropin-releasing hormone receptor (Homo sapiens), sequence (P34981 whole entry, looked up): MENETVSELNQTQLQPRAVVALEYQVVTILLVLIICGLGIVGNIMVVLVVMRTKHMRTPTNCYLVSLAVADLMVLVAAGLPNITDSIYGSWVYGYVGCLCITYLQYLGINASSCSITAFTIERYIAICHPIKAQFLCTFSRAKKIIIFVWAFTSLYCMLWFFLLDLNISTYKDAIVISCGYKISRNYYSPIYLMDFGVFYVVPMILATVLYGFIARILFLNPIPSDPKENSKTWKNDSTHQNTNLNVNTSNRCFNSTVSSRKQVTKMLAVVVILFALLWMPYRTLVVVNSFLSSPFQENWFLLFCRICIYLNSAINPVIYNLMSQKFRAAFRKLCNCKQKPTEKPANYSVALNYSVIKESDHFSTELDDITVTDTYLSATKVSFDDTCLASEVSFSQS
# How it was run: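 Antagonism is measured as suppression of the calcium response to 1 nM TRH in TRHR-HEK293 cells that have been dye-loaded for 2 h at 37 °C after overnight plating. Each compound is tested at 15 concentrations in triplicate.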
# [4] = target: Thyrotropin-releasing hormone receptor (Homo sapiens) (UniProt P34981); assay: qHTS assay to identify small molecule agonists of the thyrotropin-releasing hormone receptor (TRHR) signaling pathway (AID 1346891; calls by dose curve;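 note: HEK293 cells expressing TRHR with calcium dye readout; series mostly up to about 58 µM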)
# How it was run: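 Cells: TRHR-Hek293, seeded and incubated 18 h. Dye loading: 2 h at 37 °C. Compound added from DMSO stock by pin tool. Read-out: kinetic calcium fluorescence over 3 min.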
# [5] = Human pregnane X receptor (PXR) small molecule agonists, qHTS cell viability counter screen (AID 1346977); note: nearly all actives have a fitted effect of over 50% in size
# How it was run: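 Cytotoxicity counter screen run in the same wells as the PXR luciferase assay, using PXR-Luc HepG2 cells in charcoal-stripped serum medium. Viability: CellTiter-Fluor fluorescence after 24hr compound treatment.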
# [6] = Caspase-3/7 induction in HepG2 cells by small molecules, qHTS assay (AID 1346978); note: nearly all actives have a fitted effect of over 15% in size
# How it was run: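 Caspase-3/7 induction was measured by Caspase-Glo 3/7 luminescence (30 min, room temperature) after a 17 hr compound exposure of wild-type HepG2 cells seeded at 2,000 per well and pre-incubated 5 hr.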
# [7] = Caspase-3/7 induction in CHO-K1 cells by small molecules, qHTS cell viability counter screen (AID 1346979); note: nearly all actives have a fitted effect of over 35% in size
# How it was run: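 Cytotoxicity counter screen run in parallel with the caspase-3/7 assay: CHO-K1 cells, 16hr compound treatment at 37C, then CellTiter-Fluor for 1hr before fluorescence reading.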
# [8] = Caspase-3/7 induction in HepG2 cells by small molecules, qHTS cell viability counter screen (AID 1346981); note: series mostly up to about 92 µM; nearly all actives have a fitted effect of over 30% in size
# How it was run: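 Cell viability is measured as a cytotoxicity counter screen alongside the Caspase-Glo 3/7 readout in identical wells. Wild-type HepG2 cells are treated with test compounds for 16 hr at 37 C before CellTiter-Fluor addition and a 1-hr incubation.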
# [9] = target: Nuclear receptor subfamily 1 group I member 2 (Homo sapiens) (UniProt O75469); assay: Human pregnane X receptor (PXR) small molecule agonists, qHTS assay (AID 1346982); note: nearly all actives have a fitted effect of over 35% in size
# Nuclear receptor subfamily 1 group I member 2 (Homo sapiens), sequence (O75469 whole entry, looked up): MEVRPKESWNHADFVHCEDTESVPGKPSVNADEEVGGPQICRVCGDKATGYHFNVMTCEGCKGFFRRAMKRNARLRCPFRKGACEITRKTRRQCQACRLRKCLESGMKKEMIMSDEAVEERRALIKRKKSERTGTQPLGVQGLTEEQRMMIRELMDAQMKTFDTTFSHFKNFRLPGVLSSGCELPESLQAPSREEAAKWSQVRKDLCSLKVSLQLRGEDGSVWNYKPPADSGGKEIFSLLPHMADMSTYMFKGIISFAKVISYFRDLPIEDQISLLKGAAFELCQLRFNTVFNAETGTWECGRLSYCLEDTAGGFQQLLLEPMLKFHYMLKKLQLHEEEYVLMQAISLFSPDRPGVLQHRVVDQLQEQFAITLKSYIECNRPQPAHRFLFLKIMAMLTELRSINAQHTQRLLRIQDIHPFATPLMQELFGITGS
# How it was run: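 Cells: HepG2 stably carrying PXR-Luc. Medium held 5% charcoal-stripped FBS. Compounds in DMSO added after 5 hr plating, incubated 24 hr, then luminescence quantified with ONE-Glo.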
# [10] = target: Nuclear receptor subfamily 1 group I member 2 (Rattus norvegicus) (UniProt Q9R1A7); assay: Rat pregnane X receptor (rPXR) activation by small molecules, qHTS assay (AID 1346983); conditions: rPXR luciferase reporter cells, One-Glo luminescence, 24 h; max activation: hits give high values; note: nearly all actives have a fitted effect of over 20% in size
# Nuclear receptor subfamily 1 group I member 2 (Rattus norvegicus), sequence (Q9R1A7 whole entry, looked up): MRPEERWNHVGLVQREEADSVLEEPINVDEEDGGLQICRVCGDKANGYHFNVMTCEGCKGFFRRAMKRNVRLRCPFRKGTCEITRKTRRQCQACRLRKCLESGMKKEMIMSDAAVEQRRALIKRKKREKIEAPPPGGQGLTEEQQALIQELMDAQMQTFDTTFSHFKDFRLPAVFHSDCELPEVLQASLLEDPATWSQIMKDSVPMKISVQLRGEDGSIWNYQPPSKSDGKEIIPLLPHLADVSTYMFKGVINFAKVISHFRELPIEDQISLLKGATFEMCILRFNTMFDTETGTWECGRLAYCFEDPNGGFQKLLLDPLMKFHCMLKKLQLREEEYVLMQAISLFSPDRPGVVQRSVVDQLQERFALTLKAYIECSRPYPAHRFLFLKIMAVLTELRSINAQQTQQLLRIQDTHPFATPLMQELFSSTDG
# How it was run: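 Luminescent readout (One-Glo luciferase, 30 min room temperature) followed 24 hr compound treatment at 37 C of rPXR cells plated 2,000 per well and preincubated 5hr; qHTS format with compounds delivered in DMSO.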
# [11] = target: Nuclear receptor subfamily 1 group I member 2 (Homo sapiens) (UniProt O75469); assay: CYP3A4 induction through human pregnane X receptor (PXR) by small molecules, qHTS assay (AID 1346984); note: nearly all actives have a fitted effect of over 40% in size
# How it was run: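 Quantitative HTS in DPX-2 cells, i.e. HepG2 transfected with PXR response element and CYP3A4-promoter luciferase. Compounds in DMSO incubated 24hr at 37C; then P450-Glo CYP3A4 substrate, 3uM final, 3hr; One-Glo luminescence.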
# [12] = target: Nuclear receptor subfamily 1 group I member 2 (Homo sapiens) (UniProt O75469); assay: Human pregnane X receptor (PXR) activation by small molecules, qHTS assay (AID 1346985); note: nearly all actives have a fitted effect of over 40% in size
# How it was run: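 DPX-2 cells (HepG2 co-transfected with a PXR response element and a CYP3A4-promoter luciferase construct) were seeded at 2,000 per well, rested 5 hr at 37C, then exposed to DMSO-dissolved compounds for 24 hr. Activation was read as luciferase luminescence.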
# [13] = target: Cytochrome P450 2D6 (Homo sapiens) (UniProt P10635); assay: Cytochrome P450 Family 2 Subfamily D Member 6 (CYP2D6) small molecule antagonists: luciferase reporter qHTS assay (AID 1671196); note: series mostly up to about 120 µM; nearly all actives have a fitted effect of over 50% in size
# Cytochrome P450 2D6 (Homo sapiens), sequence (P10635 whole entry, looked up): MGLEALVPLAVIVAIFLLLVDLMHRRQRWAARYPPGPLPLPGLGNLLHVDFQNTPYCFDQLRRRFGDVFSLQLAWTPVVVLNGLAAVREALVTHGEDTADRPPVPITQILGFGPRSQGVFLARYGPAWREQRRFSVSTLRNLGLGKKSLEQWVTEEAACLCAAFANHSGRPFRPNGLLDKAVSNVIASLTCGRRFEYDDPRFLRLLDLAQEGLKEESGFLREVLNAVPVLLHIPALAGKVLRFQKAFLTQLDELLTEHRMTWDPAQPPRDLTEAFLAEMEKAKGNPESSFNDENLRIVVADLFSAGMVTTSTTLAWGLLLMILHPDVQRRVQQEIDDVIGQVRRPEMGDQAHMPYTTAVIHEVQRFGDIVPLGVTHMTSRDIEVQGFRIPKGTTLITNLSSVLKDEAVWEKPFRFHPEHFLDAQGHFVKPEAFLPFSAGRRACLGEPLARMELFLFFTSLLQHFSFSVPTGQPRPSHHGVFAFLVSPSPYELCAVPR
# How it was run: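 Enzyme and proluciferin substrate were first combined with test chemical for 10 min at room temperature. Adding NADPH regeneration solution started a 1 h reaction, stopped with luciferin detection reagent and read by luminescence 20 min later.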
# [14] = target: Cytochrome P450 2C19 (Homo sapiens) (UniProt P33261); assay: Cytochrome P450 Family 2 Subfamily C Member 19 (CYP2C19) small molecule antagonists: luciferase reporter qHTS assay (AID 1671197); note: nearly all actives have a fitted effect of over 65% in size; note: potency is the fitted concentration of half-maximal effect; for activity change, negative = inhibition: series mostly up to about 120 µM
# Cytochrome P450 2C19 (Homo sapiens), sequence (P33261 whole entry, looked up): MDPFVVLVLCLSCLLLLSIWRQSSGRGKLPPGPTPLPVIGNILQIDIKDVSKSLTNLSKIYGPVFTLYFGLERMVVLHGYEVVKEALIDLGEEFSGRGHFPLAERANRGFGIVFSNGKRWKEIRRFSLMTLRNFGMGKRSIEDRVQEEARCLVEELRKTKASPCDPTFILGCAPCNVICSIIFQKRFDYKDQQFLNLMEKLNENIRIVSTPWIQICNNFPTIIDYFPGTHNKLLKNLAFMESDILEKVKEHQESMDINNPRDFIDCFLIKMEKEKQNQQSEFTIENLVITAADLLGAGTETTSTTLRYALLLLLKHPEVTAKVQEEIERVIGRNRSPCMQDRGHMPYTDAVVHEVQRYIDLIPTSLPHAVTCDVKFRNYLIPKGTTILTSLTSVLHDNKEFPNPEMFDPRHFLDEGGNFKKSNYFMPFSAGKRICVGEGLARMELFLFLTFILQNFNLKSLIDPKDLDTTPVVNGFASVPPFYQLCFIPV
# How it was run: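 Quantitative high-throughput screen of the Tox21 library using CYP2C19 with proluciferin substrate. Reaction: NADPH regeneration, 37C, 1 h, after 10 min compound preincubation at room temperature. Readout: luminescence.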
# [15] = target: Cytochrome P450 2C9 (Homo sapiens) (UniProt P11712); assay: Cytochrome P450 Family 2 Subfamily C Member 9 (CYP2C9) small molecule antagonists: luciferase reporter qHTS assay (AID 1671198); note: series mostly up to about 120 µM; nearly all actives have a fitted effect of over 50% in size
# Cytochrome P450 2C9 (Homo sapiens), sequence (P11712 whole entry, looked up): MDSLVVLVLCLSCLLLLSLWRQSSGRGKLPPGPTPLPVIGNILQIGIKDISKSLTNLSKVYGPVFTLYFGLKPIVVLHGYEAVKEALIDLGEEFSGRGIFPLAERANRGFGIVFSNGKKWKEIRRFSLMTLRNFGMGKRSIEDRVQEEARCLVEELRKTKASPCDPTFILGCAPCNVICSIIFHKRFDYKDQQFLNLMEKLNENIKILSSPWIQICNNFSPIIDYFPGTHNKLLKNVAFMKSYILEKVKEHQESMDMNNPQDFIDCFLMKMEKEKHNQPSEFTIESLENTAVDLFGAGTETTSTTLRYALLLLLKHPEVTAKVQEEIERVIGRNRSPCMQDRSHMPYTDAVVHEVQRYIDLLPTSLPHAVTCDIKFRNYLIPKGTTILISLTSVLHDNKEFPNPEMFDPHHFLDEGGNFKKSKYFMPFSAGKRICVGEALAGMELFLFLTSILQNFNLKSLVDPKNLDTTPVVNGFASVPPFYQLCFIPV
# How it was run: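 Enzyme-substrate mix preincubated with compound 10 min at room temperature; reaction started with NADPH regeneration solution, 1 h 37C. Luminescent luciferin product read after 20 min detection reagent.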
# [16] = target: Voltage-gated inwardly rectifying potassium channel KCNH2 (Homo sapiens) (UniProt Q12809); assay: Human Ether-a-go-go-Related Gene (hERG) channel small molecule antagonists: fluorescence cell-based qHTS assay (AID 1671200);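 note: hERG-expressing U2OS cells given a thallium stimulus after FluxOR II dye loading; series mostly up to about 77 µM; nearly all actives have a fitted effect of over 50% in size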
# Voltage-gated inwardly rectifying potassium channel KCNH2 (Homo sapiens), sequence (Q12809 whole entry, looked up): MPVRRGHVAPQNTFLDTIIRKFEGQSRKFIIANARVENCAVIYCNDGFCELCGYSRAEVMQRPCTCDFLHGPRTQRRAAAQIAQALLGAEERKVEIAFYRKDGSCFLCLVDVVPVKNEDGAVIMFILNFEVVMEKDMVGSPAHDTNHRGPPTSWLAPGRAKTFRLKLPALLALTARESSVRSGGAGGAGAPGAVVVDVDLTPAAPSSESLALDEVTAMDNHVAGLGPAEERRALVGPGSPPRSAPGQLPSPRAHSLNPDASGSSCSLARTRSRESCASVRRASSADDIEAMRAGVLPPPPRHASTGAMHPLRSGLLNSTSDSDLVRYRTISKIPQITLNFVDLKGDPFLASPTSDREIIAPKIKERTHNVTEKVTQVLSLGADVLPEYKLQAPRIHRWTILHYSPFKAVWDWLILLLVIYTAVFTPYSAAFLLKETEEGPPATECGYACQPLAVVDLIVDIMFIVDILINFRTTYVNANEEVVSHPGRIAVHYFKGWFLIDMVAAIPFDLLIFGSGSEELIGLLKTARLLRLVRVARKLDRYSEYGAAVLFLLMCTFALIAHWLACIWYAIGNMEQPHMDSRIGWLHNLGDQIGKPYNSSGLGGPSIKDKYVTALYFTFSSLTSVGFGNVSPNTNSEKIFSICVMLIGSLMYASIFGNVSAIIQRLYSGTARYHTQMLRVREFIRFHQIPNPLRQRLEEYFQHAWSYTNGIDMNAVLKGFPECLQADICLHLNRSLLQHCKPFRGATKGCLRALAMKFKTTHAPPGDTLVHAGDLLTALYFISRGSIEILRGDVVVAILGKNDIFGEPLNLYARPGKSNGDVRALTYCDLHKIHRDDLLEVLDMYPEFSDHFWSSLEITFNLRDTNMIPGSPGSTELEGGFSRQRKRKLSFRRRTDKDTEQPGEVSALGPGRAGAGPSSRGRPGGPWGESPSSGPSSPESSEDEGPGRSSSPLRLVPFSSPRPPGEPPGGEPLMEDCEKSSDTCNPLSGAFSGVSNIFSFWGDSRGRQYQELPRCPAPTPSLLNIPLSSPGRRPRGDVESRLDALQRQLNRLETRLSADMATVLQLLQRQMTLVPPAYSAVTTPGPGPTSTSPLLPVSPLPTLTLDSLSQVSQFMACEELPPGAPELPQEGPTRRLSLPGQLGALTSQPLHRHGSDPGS
# How it was run: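 Fluorescence at 540 nm emission (480 nm excitation) was recorded kinetically for 2 min at 1-second intervals once the thallium-containing stimulus reached cells previously loaded with FluxOR II dye.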
# [17] = target: Cytochrome P450 3A4 (Homo sapiens) (UniProt P08684); assay: Cytochrome P450 Family 3 Subfamily A Member 4 (CYP3A4) small molecule antagonists: luciferase reporter qHTS assay (AID 1671201)
# Cytochrome P450 3A4 (Homo sapiens), sequence (P08684 whole entry, looked up): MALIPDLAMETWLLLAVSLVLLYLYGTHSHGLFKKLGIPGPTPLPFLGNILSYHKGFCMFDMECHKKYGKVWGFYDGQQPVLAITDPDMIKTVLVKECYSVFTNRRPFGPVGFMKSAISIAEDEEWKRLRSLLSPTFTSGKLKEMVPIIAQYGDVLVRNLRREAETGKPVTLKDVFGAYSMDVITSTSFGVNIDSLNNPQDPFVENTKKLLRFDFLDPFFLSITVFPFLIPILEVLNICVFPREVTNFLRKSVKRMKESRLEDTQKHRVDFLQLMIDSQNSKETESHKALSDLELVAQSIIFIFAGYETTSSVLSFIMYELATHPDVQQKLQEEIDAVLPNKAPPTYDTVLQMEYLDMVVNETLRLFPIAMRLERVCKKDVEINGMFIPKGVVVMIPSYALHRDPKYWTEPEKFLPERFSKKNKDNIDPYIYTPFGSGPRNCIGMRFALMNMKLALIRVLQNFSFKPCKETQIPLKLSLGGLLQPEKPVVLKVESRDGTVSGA
# How it was run: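 qHTS, 1536-well. CYP3A4 + proluciferin substrate, cpd 10 min RT → NADPH regen 1 h RT → detection reagent 20 min → luminescence (RLU). Ketoconazole positive control.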
# [18] = Caspase-3/7 induction in CHO-K1 cells by small molecules, qHTS assay (AID 1346980); note: nearly all actives have a fitted effect of over 15% in size
# How it was run: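 Luminescent Caspase-Glo 3/7 read (30min, room temperature) quantified apoptosis induction. Cells were wild-type CHO-K1, treated with compound for 17hr at 37 C and 5% CO2.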
# [19] = target: Cytochrome P450 1A2 (Homo sapiens) (UniProt P05177); assay: Cytochrome P450 Family 1 Subfamily A Member 2 (CYP1A2) small molecule antagonists: luciferase reporter qHTS assay (AID 1671199)
# Cytochrome P450 1A2 (Homo sapiens), sequence (P05177 whole entry, looked up): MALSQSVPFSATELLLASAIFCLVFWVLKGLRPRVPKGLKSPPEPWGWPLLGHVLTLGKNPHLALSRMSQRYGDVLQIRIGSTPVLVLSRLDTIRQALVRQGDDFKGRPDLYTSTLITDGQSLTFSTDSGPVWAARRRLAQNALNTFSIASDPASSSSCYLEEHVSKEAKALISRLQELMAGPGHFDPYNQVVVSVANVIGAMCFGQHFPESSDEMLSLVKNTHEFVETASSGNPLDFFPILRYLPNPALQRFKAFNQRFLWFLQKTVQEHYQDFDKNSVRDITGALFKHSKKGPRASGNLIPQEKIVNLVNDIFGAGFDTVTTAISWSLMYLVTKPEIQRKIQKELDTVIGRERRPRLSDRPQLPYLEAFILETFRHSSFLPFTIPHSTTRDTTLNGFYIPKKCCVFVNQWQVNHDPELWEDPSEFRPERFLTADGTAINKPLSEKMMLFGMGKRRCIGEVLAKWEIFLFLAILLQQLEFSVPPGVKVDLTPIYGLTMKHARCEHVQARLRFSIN
# How it was run: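 Compounds were incubated with CYP1A2 and a luminogenic proluciferin substrate for 10 min at room temperature before the reaction was started with NADPH regeneration solution. After 1 h, detection reagent was added and light output, proportional to CYP activity, was recorded.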
compound,measurement,setting,value
CC(C)CC(=O)N[C@H](C(=O)N[C@H](C(=O)N[C@@H](CC(C)C)[C@@H](O)CC(=O)N[C@@H](C)C(=O)N[C@@H](CC(C)C)[C@@H](O)CC(=O)O)C(C)C)C(C)C (Isovaleryl-VV[Sta]A[Sta]-OH),outcome,[1],inactive
same,outcome,[2],inactive
same,outcome,[3],inactive
same,Potency,[4],inactive
same,outcome,[5],inactive
same,outcome,[6],inactive
same,Potency,[7],inactive
same,outcome,[8],inactive
same,Potency,[9],inactive
same,max activation,[10],-4.42%
same,outcome,[11],inactive
same,outcome,[12],inactive
same,Potency,[13],inactive
same,Potency,[14],inactive
same,Potency,[15],inactive
same,Potency,[16],inactive
same,Potency,[17],inactive
CCCCCCCCCCCCCCCC(=O)OC,"activity change, negative = cytotoxicity",[1],-0.944% [at 15.8 µM]
same,activation,[2],0.447% [at 15.8 µM]
same,"activity, negative = inhibition",[3],0.477% [at 10.5 µM]
same,activation,[4],1.74% [at 11.8 µM]
same,"activity change, negative = cytotoxicity",[5],0.375% [at 19 µM]
same,"activity change, negative = cytotoxicity",[7],3.95% [at 19 µM]
same,caspase-3/7 activation,[18],1.1% [at 19 µM]
same,"activity change, negative = cytotoxicity",[8],-1.7% [at 19 µM]
same,activation,[9],4.26% [at 19 µM]
same,"activity change, negative = inhibition",[13],1.63% [at 23.6 µM]
same,"activity change, negative = inhibition",[14],-1.98% [at 23.6 µM]
same,"activity change, negative = inhibition",[15],2.75% [at 23.6 µM]
same,"activity change, negative = inhibition",[19],-2.98% [at 23.6 µM]
same,"activity change, negative = inhibition",[16],-9.56% [at 15.8 µM]
same,"activity change, negative = inhibition",[17],2.42% [at 23.6 µM]
Clc1cc(Cl)c(Cl)c(Cl)c1Cl,outcome,[1],inactive
same,outcome,[2],inactive
same,outcome,[3],inactive
same,Potency,[4],inactive
same,outcome,[5],inactive
same,outcome,[6],inactive
same,Potency,[7],inactive
same,outcome,[18],inactive
same,Potency,[9],inactive
same,Potency,[13],inactive
same,Potency,[14],inactive
same,Potency,[15],inactive
same,Potency,[19],inactive
same,Potency,[16],inactive
same,Potency,[17],inactive
CC1(C)S[C@@H]2[C@H](NC(=O)Cc3ccccc3)C(=O)N2[C@H]1C(=O)O (tested in a mixture with another compound),outcome,[1],inactive
same,outcome,[2],inactive
same,outcome,[3],inactive
same,Potency,[4],inactive
same,outcome,[5],inactive
same,outcome,[6],inactive
same,Potency,[7],inactive
same,Potency,[16],inactive
O=C(O)CCCCCCCCCC(=O)O,outcome,[1],inactive
same,outcome,[2],inactive
same,outcome,[3],inactive
same,Potency,[4],inactive
same,outcome,[5],inactive
same,Potency,[7],inactive
same,outcome,[18],inactive
same,outcome,[8],inactive
same,Potency,[9],inactive
same,Potency,[14],inactive
same,Potency,[15],inactive
same,Potency,[16],inactive
C=COCCCCO,outcome,[1],inactive
same,outcome,[2],inactive
same,outcome,[3],inactive
same,Potency,[4],inactive
same,outcome,[5],inactive
same,outcome,[6],inactive
same,Potency,[7],inactive
same,outcome,[8],inactive
same,Potency,[14],inactive
same,Potency,[16],inactive
same,Potency,[17],inactive
CC(=O)Nc1ccc(S(=O)(=O)Nc2cc(C)on2)cc1,outcome,[1],inactive
same,outcome,[2],inactive
same,outcome,[3],inactive
same,Potency,[4],inactive
same,outcome,[5],inactive
same,Potency,[7],inactive
same,outcome,[18],inactive
same,outcome,[8],inactive
same,Potency,[9],inactive
same,Potency,[13],inactive
same,Potency,[14],inactive
same,Potency,[15],inactive
same,Potency,[19],inactive
same,Potency,[16],inactive
same,Potency,[17],inactive
CC(C)(C)C(=O)NCCCC(=O)O,outcome,[1],inactive
same,outcome,[2],inactive
same,outcome,[3],inactive
same,Potency,[4],inactive
same,outcome,[5],inactive
same,outcome,[6],inactive
same,Potency,[7],inactive
same,outcome,[18],inactive
same,Potency,[9],inactive
same,max activation,[10],-1.4%
same,outcome,[11],inactive
same,outcome,[12],inactive
same,Potency,[13],inactive
same,Potency,[14],inactive
same,Potency,[15],inactive
same,Potency,[19],inactive
same,Potency,[16],inactive
same,Potency,[17],inactive
C=CCCCCCCCCCCCCCC,"activity change, negative = cytotoxicity",[1],9.91% [at 15.8 µM]
same,activation,[2],0.917% [at 15.8 µM]
same,"activity, negative = inhibition",[3],2.16% [at 10.5 µM]
same,activation,[4],-0.0775% [at 11.8 µM]
same,"activity change, negative = cytotoxicity",[5],1.28% [at 19 µM]
same,caspase activation,[6],1.32% [at 19 µM]
same,"activity change, negative = cytotoxicity",[7],5.54% [at 19 µM]
same,caspase-3/7 activation,[18],1.16% [at 19 µM]
same,activation,[9],1.1% [at 19 µM]
same,"activity change, negative = inhibition",[13],-17.7% [at 23.6 µM]
same,Potency,[14],18.6 µM (active)
same,"activity change, negative = inhibition",[15],-3.74% [at 23.6 µM]
same,"activity change, negative = inhibition",[16],4.07% [at 15.8 µM]
